Screening results deposited in PubChem by National Center for Advancing Translational Sciences (NCATS).
Only some compounds are listed: those with a hit (about 18% of all), similar ones and a draw of the others.
IL1B secr inh = qHTS for Inhibitors of Inflammasome Signaling: IL-1-beta AlphaLISA Primary Screen. THP-1 LPS/ATP IL-1B secretion, AlphaLISA, 16 h; stronger effect = lower value. activity change, % at 57.5 µM. hit rate 4.7% among 360,000; in the data active = activity change below about -50%; inconclusive = mostly about -30% to -49%; note: % is set by controls: 0 for no effect and ±100 for the full control effect
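Secreted IL-1B measured by AlphaLISA bead assay after 16 h compound exposure of THP-1 cells; compounds (final up to 57.5 uM) added 1 h before LPS (250 ng/mL) and ATP (1.25 mM) stimulation; lower signal means less secretion.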
TDP1 block = qHTS Assay for Inhibitors of Tyrosyl-DNA Phosphodiesterase (TDP1). Tyrosyl-DNA phosphodiesterase 1 (Homo sapiens), Q9NUW8. recombinant TDP1, AlphaScreen DNA substrate cleavage. Potency, µM (series often up to 130 µM), without a hit: top-dose activity change, negative = inhibition, hits mostly inhibitors. hit rate 0.28% among 350,000; note: potency is the fitted concentration of half-maximal effect; % is set by controls: 0 for no effect and ±100 for the full control effect; nearly all actives have a fitted effect of over 40% in size
Target sequence (Q9NUW8 whole entry, looked up): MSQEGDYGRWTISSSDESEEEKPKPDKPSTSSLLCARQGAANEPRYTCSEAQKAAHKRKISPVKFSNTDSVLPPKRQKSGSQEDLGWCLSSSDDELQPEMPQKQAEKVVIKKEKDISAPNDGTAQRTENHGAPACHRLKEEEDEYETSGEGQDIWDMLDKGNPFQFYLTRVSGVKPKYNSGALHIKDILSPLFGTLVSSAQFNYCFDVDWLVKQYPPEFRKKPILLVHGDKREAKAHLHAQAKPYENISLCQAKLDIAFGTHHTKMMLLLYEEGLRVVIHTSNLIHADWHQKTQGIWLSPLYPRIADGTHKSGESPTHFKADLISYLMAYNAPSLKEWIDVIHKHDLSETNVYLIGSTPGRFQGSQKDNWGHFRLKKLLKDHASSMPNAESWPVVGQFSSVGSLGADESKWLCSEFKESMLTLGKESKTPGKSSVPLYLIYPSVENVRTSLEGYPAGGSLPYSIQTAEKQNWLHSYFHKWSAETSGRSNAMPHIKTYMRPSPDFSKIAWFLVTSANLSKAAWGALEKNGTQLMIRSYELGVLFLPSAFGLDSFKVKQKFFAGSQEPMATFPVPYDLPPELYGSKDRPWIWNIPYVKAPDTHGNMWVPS
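Here, a 5' biotin and 3' phosphotyrosine-FITC DNA oligonucleotide reports Tdp1 activity: intact substrate bridges AlphaScreen beads, while cleavage leaves a 3' phosphate and drops signal. All incubations at room temperature.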
TDP1 cell noCPT = qHTS for Inhibitors of human tyrosyl-DNA phosphodiesterase 1 (TDP1): qHTS in cells in absence of CPT; AID 686978, 2013; hit rate 15% among 420,000; DT40 Tdp1-/- hTDP1 cells, no CPT, ATP luminescence, 48 h; Potency, µM (doses to about 46.2 µM), without a hit: top-dose activity change, negative = growth inhibition, actives largely listed as inhibitors; note: potency is the fitted concentration of half-maximal effect; % is set by controls: 0 for no effect and ±100 for the full control effect; nearly all actives have a fitted effect of over 55% in size
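Chicken DT40 Tdp1-/- cells stably complemented with human TDP1 were seeded at 400 cells/well with DMSO in place of 20 nM camptothecin. After compound pinning, cells grew at least 48 hr at 37 °C; viability read by CellTiter-Glo luminescence.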
TGFb inhibitor = qHTS for Inhibitors of TGF-b; HepG2 CAGA-GFP TGF-b/SMAD3 reporter, GFP fluorescence, 18 h; TGF-beta stimulated, 500 pg/mL final; Potency, µM (titrated, usually from 46.1 µM), inactives show top-dose activity, negative = inhibition, hits mostly inhibitors; hit rate 1.2% among 410,000; AID 588855, 2011; note: potency is the fitted concentration of half-maximal effect; % is set by controls: 0 for no effect and ±100 for the full control effect; nearly all actives have a fitted effect of over 65% in size
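GFP signal (ex488/em500-530) from TGF-beta-stimulated HEPG2 CAGA-GFP cells, 500 pg/mL final, 18 h at 37 degrees C in DMEM plus 1% FBS, normalized to unstimulated and DMSO-stimulated controls.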
TDP1 cell CPT = qHTS for Inhibitors of human tyrosyl-DNA phosphodiesterase 1 (TDP1): qHTS in cells in presence of CPT; chicken DT40 Tdp1-/-;hTDP1 cells + 20 nM CPT, ATP luminescence, 48 h; Potency, µM (titrated, usually from 46.2 µM), for the others: at the highest dose activity change, negative = growth inhibition, usual class: inhibitors; hit rate 12% among 420,000; AID 686979, 2013; note: potency is the fitted concentration of half-maximal effect; % is set by controls: 0 for no effect and ±100 for the full control effect; nearly all actives have a fitted effect of over 55% in size
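Chicken DT40 Tdp1-/- cells stably complemented with human TDP1 were seeded at 400 cells/well in medium containing 20 nM camptothecin, exposed to pin-transferred compounds, and grown at 37 °C for at least 48 hr. Viability was read as ATP luminescence.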
HepG2 tox = qHTS for Inhibitors of TGF-b: Cytotox Counterscreen; HepG2 CAGA-GFP viability, ATP luminescence, 18 h; Potency, µM (titrated, usually from 46.1 µM), without a hit: top-dose activity change, negative = cytotoxicity, hits mostly cytotoxic; hit rate 0.76% among 410,000; note: potency is the fitted concentration of half-maximal effect
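CellTiter-Glo luminescence gave cytotoxicity after 18 hours at 37 degrees C. The cells were HepG2 CAGA-GFP in 1% FBS DMEM, stimulated with 500 pg/mL TGF-beta after compound addition. %Activity was normalised to no-cell wells (complete cell-killing) and DMSO (no toxicity), and curves were fitted and classified.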
* = called active by the depositor; ? = inconclusive; . = no result given. Unless noted, calls come from the whole dose curve; as a rule, active = well fitted curve in the direction sought with a large enough effect; inconclusive = small, poorly fitted or top-dose-only effect, or another doubt; inactive = no such curve, though single readings can be large; an effect the other way counts as inactive or inconclusive.

SMILES	IL1B secr inh	TDP1 block	TDP1 cell noCPT	TGFb inhibitor	TDP1 cell CPT	HepG2 tox
CN(C(=O)CSc1nnc(-c2ccc(F)cc2)c2ccccc12)C1CCS(=O)(=O)C1 (centres undefined)	-90.7*	1.2%	-20.9%	?	0.2%	-5.9%
O=C(COc1ccc(F)cc1)Nc1ccc(C(=O)OCc2cc(=O)n3nc(C4CC4)sc3n2)cc1	.	-3.8%	-22.9%	-1.4%	?	2.3%
CC(=O)c1sc(NC(=O)COc2ccc(Cl)cc2C)nc1C	-8.7	0.0%	-1.0%	-10.5%	-2.4%	14.3%
COc1ccc(C)cc1NC(=O)C(Cc1ccccc1)NS(=O)(=O)c1ccc(Br)s1 (centres undefined)	.	5.0%	?	-11.6%	?	-60.1%
CCOC(=O)/C(=N/Nc1ccc(Cl)cc1)S(=O)(=O)c1ccccc1	-69.3*	2.0%	?	0.1%	-26.2%	-18.7%
Cc1cc(C2N=C(N)Nc3nc4ccccc4n32)c(C)n1-c1ccccc1Cl (centres undefined)	-56.3*	0.0%	?	11.2µM*	20.6µM*	-41.2%
Clc1ccc(-c2noc(CSc3nnc(-c4ccncc4)n3-c3ccccc3)n2)cc1	-56.2*	3.6%	?	-12.6%	?	-21.6%
Cc1ccccc1C1=Nn2c(nnc2-c2ccco2)SC1	24.3	4.2%	2.3%	-4.5%	-26.7%	0.2%
Cc1cccc(C)c1OCCCCn1c(C2CC(=O)N(c3ccc(F)cc3)C2)nc2ccccc21 (centres undefined)	.	2.5%	14.6µM*	?	13µM*	-32.4%
Cc1ccc(S(=O)(=O)N(C)C)cc1-n1c(SCC(=O)Nc2ccc(F)c(F)c2F)nc2ccccc2c1=O	18.1	5.5%	20.6µM*	0.0%	14.6µM*	12.9%
O=S(=O)(c1cccc(F)c1)N1CCN(S(=O)(=O)c2ccc3c(c2)OCCO3)CC1	.	1.0%	.	.	.	.
COc1ccc(CNC(=O)/C=C/c2ccc(S(=O)(=O)NCc3ccco3)cc2)cc1OC	-8.0	3.5%	25.9µM*	-2.1%	?	0.4%
O=C(Nc1ccc(N2CCCCC2)c(Cl)c1)c1ccc(N2CCOCC2)c([N+](=O)[O-])c1	-13.0	1.0%	12.6µM*	?	18.4µM*	-21.4%
O=C(c1ccc2c(c1)N(Cc1ccc(F)cc1)C(=O)c1ccccc1S2(=O)=O)N1CCCCC1	.	1.2%	?	.	?	-1.4%
Cn1c(=O)n(C)c2cc(NC(=O)CSc3nnc(-c4ccccc4O)n3-c3ccccc3)ccc21	-9.5	7.7%	?	-50.7%	18.4µM*	-34.0%
CSc1nc(=S)c2[nH]c(=S)[nH]c2[nH]1	24.2	0.0%	-1.1%	0.8%	2.5%	5.2%
CC1=C(C(=O)Nc2ccccc2F)C(c2ccsc2)C2=C(CC(c3ccccc3)CC2=O)N1 (centres undefined)	-17.7	0.0%	25.9µM*	1.6%	25.9µM*	-13.9%
COc1cccc(C2=CC(c3ccccc3F)n3ncc(C(=O)Nc4ccc(F)cc4)c3N2)c1 (centres undefined)	.	5.3%	18.4µM*	?	?	-20.1%
Cc1ccc(C(=O)Nc2ccc(C(F)(F)F)n(C)c2=O)cc1	34.9	0.0%	-7.4%	?	-16.2%	1.1%
Cc1cc(C)n2nc(N)c(N=Nc3cccc(Cl)c3)c2n1	7.4	5.3%	?	-5.8%	2.2%	-5.5%
